Measured values from PubChem BioAssay (NCI).
The panel holds about 83,000 compounds, 20% with a hit somewhere; the sample as a whole holds those more often.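 Method: cells in 96-well plates; compound added at one concentration; 48 h incubation; percent growth measured; values under 10 scored active.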 The source made the active and inactive calls.

test system: EKVX NSCLC; experiment: NCI-60 one-dose screen, 48 h (100 = growth as untreated, 0 = no growth, -100 = all killed); details: 10 µM unless noted
Protocol: Growth inhibition of the EKVX human Non-Small Cell Lung tumor cell line is measured as a screen for anti-cancer activity. Cells are grown in 96 well plates and exposed to the test compound for 48 hours. Compounds are tested at a single concentration, which is 10^-5 M for most compounds. The reported endpoint is percent growth (GI% or GIPRCNT), where numbers from 0 - 100% represent growth inhibition, and numbers from -100% - 0 represent cell death. For example, a value of 40 represents 60% growth inhibition. A value of 0 means no net growth occurred over the course of the experiment. A value of -40 indicates 40% of cells at the beginning of the experiment died by the end of the experiment. A value of -100 means all cells are dead at the end of the experiment.
NCI-60 Human Tumor Cell Lines Screen was performed using the standard one-dose NCI protocol, which is described in more detail at https://dtp.cancer.gov/discovery_development/nci-60/default.htm.
Compounds with GIPRCNT values below 10 were considered active. Activity score was based on GIPRCNT using the following formula: […]
Score is 0 for GIPRCNT values of 100 or above, 50 for GIPRCNT values of 0, and 100 for GIPRCNT values of -100.

Compound	growth
CCCCOc1nc2ccccc2cc1C1CNC(=O)c2ccccc2N1 (stereo not given)	33% (inactive)
CNC(=O)c1cc(Oc2cccc3nc(Nc4ccc(F)c(Cl)c4)ccc23)ccn1	69.5% (inactive)
Cc1cccc(Cc2cnc(NC(=O)c3ccc4nnsc4c3)s2)c1	87.4% (inactive)
C=C1C(=O)O[C@H]2[C@H]1CC/C(COC(=O)C(=O)c1c[nH]c3ccccc13)=C\CC[C@@]1(C)O[C@@H]21	48.2% (inactive)
COC1=CC(=O)C[C@@H](C)[C@]12Oc1c(Cl)c(OC)cc(OC)c1C2=O	106% (inactive)
CC(=O)c1ccc(NCC(=O)Nc2ccccn2)cc1	101% (inactive)
O=S(=O)(Nc1cccc(Cl)c1)c1ccc(-c2cnc(C3CC3)o2)cc1	35.1% (inactive)
Cc1nn(-c2ccccc2)c2nc3c(c(-c4ccc(Cl)cc4)c12)CNC1(CCSCC1)N3	94% (inactive)
C[C@]12CC[C@@H]3c4cc(OC(F)F)c(O)cc4CC[C@H]3[C@@H]1CC[C@@H]2OS(N)(=O)=O	24.6% (inactive)
COc1ccccc1CNCCCN1C(=O)c2ccc3c4c(ccc(c24)C1=O)C(=O)N(CCCNCCCCN)C3=O	8.85% (active)
Cc1c(Cl)cc(-n2c(=O)c3ccccc3c3ccccc3c2=O)cc1Cl	97% (inactive)
COCCc1ccc(OCC(O)CNC(C)C)cc1 (stereo not given)	96% (inactive)
O=C1/C(=C2/C=Nc3ccccc32)N(O)c2ccccc21	66.9% (inactive)
Cc1occc1-c1n[nH]c(=S)n1N1C(=O)CSC1=S	99.1% (inactive)
Cc1cccc(-c2nc(N(C)c3ccc4ncsc4c3)c3ccccc3n2)n1	85% (inactive)
COc1c(CCC[P+](c2ccccc2)(c2ccccc2)c2ccccc2)cc2c(c1OC)OCO2	15.6% (inactive)
Cc1ccc2nc3ccccc3c(NCc3ccccc3)c2c1	49.6% (inactive)
CN(C)CC1C(=O)O[C@H]2[C@H]1CC/C(COC(=O)c1cc3ccccc3[nH]1)=C\CC[C@@]1(C)O[C@@H]21 (stereo not given in full)	-27.4% (active)
CC(=O)c1nc(Nc2ccc(C)cc2)sc1C	74.4% (inactive)
O=S(=O)(O)c1ccc(N/N=C/c2ccccc2Cl)cc1	116% (inactive)

Compound	growth
Cc1ccc(Cl)c(NS(=O)(=O)c2ccc(-c3cnc(C4CC4)o3)cc2)c1	31.4% (inactive)
N=C1CCC(=N)c2c1c(O)c1ccccc1c2O	82.1% (inactive)
CS(=O)c1cccc(-c2ccc3nc(N)n(-c4ccc(C(F)(F)F)cc4)c(=O)c3c2)c1 (stereo not given)	108% (inactive)
COc1ccc(CN2C(=O)C(Cl)=C(Nc3cccc(C(F)(F)F)c3)C2=O)cc1	63.4% (inactive)
CCCCCCCCCOc1c(OC)cc(C2CC(=O)Nc3c2c(C)nn3-c2nc3ccccc3[nH]2)cc1OC (stereo not given)	-83.5% (active)
Cc1nn(-c2ccccc2)c(Cl)c1/C=C(/NC(=O)c1ccccc1)c1nc2ccccc2[nH]1	94.4% (inactive)
COc1ccc(S(=O)(=O)NCCNc2nccc(-c3c(-c4cccc(F)c4)nc4sccn34)n2)cc1	39.7% (inactive)
NS(=O)(=O)c1cnccc1Oc1cccc2cccnc12	97.1% (inactive)
COc1ccc(N=Nc2ccc(O)c(=O)cc2)cc1	4.69% (active)
COc1ccc(NC(=O)CSc2nnc(-c3cc(-c4ccccc4)nc4ccccc34)n2-c2ccccc2)cc1	78.1% (inactive)
O=C1OC(c2nc3ccccc3s2)=C/C1=C\c1ccc(O)cc1	102% (inactive)
NC(=N\N=C/c1ccccc1[N+](=O)[O-])/C(N)=N\N=C/c1ccccc1[N+](=O)[O-]	98.5% (inactive)
O=c1c2c3c(sc2n2c(-c4cc(-c5ccccc5)nn4-c4ccccc4)nnc2n1Cc1ccccc1)CCCC3	101% (inactive)
CN(c1ccccc1)c1ccc2c(c1)OCCC21CC1Nc1cnccc1C(=O)O (stereo not given)	93.1% (inactive)
Cc1c(C)c2c(c(C)c1OCC(=O)O)CC[C@@](C)(CCC[C@@H](C)CCC[C@@H](C)CCCC(C)C)O2	32.3% [50 µM] (inactive)
Cc1ccc(N2CCN(C(=S)c3cccs3)CC2)cc1	108% (inactive)
COc1ccc(-c2nc(SCC(=O)Nc3nc(-c4ccccc4)cs3)[nH]c(=O)c2C#N)cc1	101% (inactive)
C[C@@H]1N=C(c2ccc3ccccc3n2)Nc2nc3ccccn3c2C1=O	77.7% (inactive)
C=C(C)[C@@H]1CC[C@]2(C)[C@H](CC=C3[C@@H]4CC(C)(C)CC[C@]4(C(N)=O)CC[C@]32C)[C@@]1(C)CCC#N	46.1% (inactive)
CC/C=C/C/C=C/C/C=C/C/C=C/C/C=C/C/C=C/CCC(=O)Nc1ccn([C@@H]2O[C@H](CO)[C@@H](O)C2(F)F)c(=O)n1	70% (inactive)
